# In PubChem BioAssay (NCI):
# Compounds without any hit were thinned out: in the full panel of roughly 83,000, 20% have a hit.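 Negative percent growth values reflect cell death: -40 means 40% of the cells present at the start died, and -100 means all died.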 Values without a mark were called inactive. Rule for the calls: active = growth percent below 10; inactive = the rest.
# Test system: MDA-MB-468 breast
# Experiment: NCI-60 one-dose screen, 48 h (100 = growth as untreated, 0 = no growth, -100 = all killed)
# Conditions: 10 µM unless noted
row,Structure (SMILES),growth [%]
1,C/C(=N/OC(=O)N(C)C)c1ccc(Cl)cc1Cl,114
2,O=c1[nH]c2ccc([N+](=O)[O-])cc2c(=O)o1,108
3,CC(=O)C1CCC2C3CC=C4CC(OC(=O)Cc5ccc(N(CCCl)CCCl)cc5)CCC4(C)C3CCC12C (stereo not drawn),94.7
